Results with a measured potency or affinity are listed apart. Calls of active or inactive are those of the source.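 How the source made its calls: active means absorbance falls by 30% or more versus neutral controls, with a potency fitted within twice the top valid dose; inconclusive means no clear call, values can overlap the other calls; inactive means change opposite to expected direction, plus the rest.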
target: Protein disulfide-isomerase (Homo sapiens) (UniProt P07237); test: PDI inhibitors, insulin aggregation turbidity, dose response, biochemical, absorbance, cherry-picked samples (AID 602350); settings: recombinant PDI insulin aggregation, absorbance 650 nm, 90 min; series mostly up to 19.5 µM
Sequence (P07237 whole entry, looked up): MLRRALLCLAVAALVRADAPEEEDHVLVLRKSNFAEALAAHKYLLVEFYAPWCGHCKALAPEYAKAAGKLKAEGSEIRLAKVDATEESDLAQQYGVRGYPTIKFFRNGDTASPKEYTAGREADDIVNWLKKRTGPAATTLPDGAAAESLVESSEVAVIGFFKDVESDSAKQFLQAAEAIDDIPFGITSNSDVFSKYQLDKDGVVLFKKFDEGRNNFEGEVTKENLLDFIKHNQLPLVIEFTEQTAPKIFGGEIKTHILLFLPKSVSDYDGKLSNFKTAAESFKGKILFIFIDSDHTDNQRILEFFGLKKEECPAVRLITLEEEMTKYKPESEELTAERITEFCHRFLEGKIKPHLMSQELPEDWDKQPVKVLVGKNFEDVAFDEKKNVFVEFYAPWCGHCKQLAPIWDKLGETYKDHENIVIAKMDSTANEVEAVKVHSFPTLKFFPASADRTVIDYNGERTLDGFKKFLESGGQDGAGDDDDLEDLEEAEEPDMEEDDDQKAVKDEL

outcome, inactive:
Cc1ccc(CN(c2ccc(C(=O)NCc3ccccn3)cc2)S(C)(=O)=O)cc1
Cc1noc(C)c1S(=O)(=O)Nc1ccc2c(c1)CC(=O)N([C@H](C)CO)C[C@@H](C)[C@@H](CN(C)S(=O)(=O)c1ccc(F)cc1)O2
CC(C)C[C@@H](CN1CCC[C@@H]1CN1C(=O)C(=O)NC[C@@H]1Cc1ccccc1)N1C[C@H](Cc2ccc(O)cc2)N(CCc2ccccc2)C(=O)C1=O
Cc1noc(C)c1C(=O)OCC(=O)NCCc1ccc(Cl)cc1
CC12CCC3c4ccc(O)cc4CCC3C1CCC2=O (stereo not given)
O=C(NC1CCCCC1)C1CCN(S(=O)(=O)c2cccs2)CC1
COCc1[nH][nH]c(=O)c1C=Nc1ccc(F)cc1F
COc1ccc(C(=O)c2c(C)c3cc(C)ccc3n2CC(O)CN2CCOCC2)cc1 (stereo not given)
CCS(=O)(=O)c1ccc2oc(SCC(=O)NC(C)C3CC4CCC3C4)nc2c1 (stereo not given)
O=C(/C=C/c1c(F)cccc1Cl)c1ccc(O)cc1
COc1ccc(Oc2ccc(/C=C/C(=O)c3ccc(O)cc3)cc2[N+](=O)[O-])cc1
COC(=O)c1ccc(COC(=O)CSCC(=O)Nc2ccc(C)cc2C)cc1
CCCCn1c(SCC(=O)Nc2ccc(C)c(S(=O)(=O)N3CCOCC3)c2)nnc1C(CC)N(C)C (stereo not given)
O=C(CSc1n[nH]c(-c2ccccc2)n1)Nc1ccccc1O
O=C(NCCc1c[nH]c2ccccc12)/C(=C\c1cccnc1)NC(=O)c1ccccc1Br
O=C(CCN1C(=O)C2C3C=CC(C4CC34)C2C1=O)Oc1ccccc1 (stereo not given)
Cc1noc(C)c1S(=O)(=O)Nc1ccc2c(c1)CC(=O)N([C@@H](C)CO)C[C@H](C)[C@@H](CN(C)S(=O)(=O)c1ccc(F)cc1)O2
CC[C@]12c3[nH]c4cc(-c5ccco5)ccc4c3CCN1C(=O)[C@@H](CC(=O)NCC13CC4CC(CC(C4)C1)C3)C[C@@H]2C(=O)N1CCN(C(=O)c2ccco2)CC1
COc1ccc(OC)c2[nH]c(=O)c(CCNC(=O)C(=O)c3c(C)[nH]c4ccccc34)cc12
OCCC1CN(Cc2cccn2-c2ccccn2)CCN1C1CCCCC1 (stereo not given)
CCCNC(=O)Cn1c(-c2ccc(F)cc2)cc(C(=O)OCC)c1C
COc1cccc(-n2ccnc2SCC(=O)Nc2cc(OC)ccc2OC)c1
O=C1N[C@@H](Cc2c[nH]c3ccccc23)COC(=O)[C@@H](Cc2ccc(F)cc2)C/C=C\C[C@H]1CC(=O)N(CCO)Cc1ccccc1
Cn1nccc1C(=O)Nc1ccc(S(=O)(=O)N2CCCC2)cc1
Cc1ccc(SCC(=O)c2sc(-c3ccccc3)nc2C)cc1
Cc1cc(C)cc(OCC(=O)Nc2ccccc2C(=O)N2CCOCC2)c1
O=C1[C@@H]2C(Cc3ccc(O)cc3)NC3(C(=O)Nc4ccc(F)cc43)[C@@H]2C(=O)N1c1ccccc1 (stereo not given in full)
COc1cccc(NC(=O)CN(C)C(=O)/C=C/c2cc(OC)ccc2OC)c1
Cc1ccc(C2=Nc3ccccc3SC(c3cccc([N+](=O)[O-])c3)C2)cc1 (stereo not given)
CN(C)c1ccc(C2(O)C(=O)c3ccccc3C2=O)cc1
CCOc1cc(N2CCOCC2)c(OCC)cc1NC(=O)Cc1ccccc1OC
O=C(CCc1ccc(O)cc1)NN=Cc1cc(Br)ccc1O
CN1CCN(C(=O)CSc2nnc(COc3ccc(Cl)cc3)o2)CC1
O=C1CN(c2nc3ccccc3n3cnnc23)CC(=O)N1CCc1ccccc1
O=C(O)c1ccccc1Cc1ccc(F)c2ccccc12
Cc1c(O)ccc2c(CN3CCN(Cc4ccccc4)CC3)cc(=O)oc12
O=C(O)CCc1ccc(-c2cccs2)n1NC(=O)c1ccco1
CN(C)c1ccc(NC(=O)CN2C(=O)CC(c3ccccc3)=Nc3ccccc32)cc1
COc1ccc(/C=C/C(=O)c2cc(F)ccc2OC(=O)c2ccccc2OC)cc1OC
Cc1c(C(=O)N2CCOCC2)sc2ncn(CC(=O)N3CCC(C)CC3)c(=O)c12
